Source: PubChem (National Center for Advancing Translational Sciences (NCATS))
Sampled rows, rich in hits. Any-hit rate of the full collection: about 0.81%.
RE007 growth inh: less growth of the S. pombe RE007 Vpr strain; S. pombe RE007 Vpr strain, BacTiter-Glo ATP luminescence, 24 h; 0.21% of 360,000 active; Potency, µM (highest dose often 92.2 µM), without a hit: at the highest dose activity change, negative = less growth, usual class: inhibitors; active = well fitted falling curve with a large enough effect; inconclusive = small, poorly fitted or top-dose-only effect; inactive = no such curve, though single readings can be large or run the other way; note: potency is the fitted concentration of half-maximal effect; % is set by controls: 0 for no effect and ±100 for the full control effect; nearly all actives have a fitted effect of over 50% in size
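Fission yeast strain RE007, carrying one chromosomally integrated HIV-1 vpr copy, was seeded at OD 0.01 in PMG+AL medium with 23 nL pinned compound. After 24 h at 30 °C and 99% humidity, viability was read by BacTiter-Glo luminescence.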
Tb PYK inh: T. brucei pyruvate kinase inhibition; AID 624173; 0.12% of 410,000 active; Q57TT1; TbPYK enzyme, Kinase-Glo Plus ATP luminescence, 45 min; Potency, µM (top dose mostly 76.8 µM), without a hit: at the top dose activity, negative = inhibition, most hits filed as inhibitors; note: potency is the fitted concentration of half-maximal effect; % is set by controls: 0 for no effect and ±100 for the full control effect; nearly all actives have a fitted effect of over 50% in size
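Screened from lowest to highest concentration, compounds were pinned into TbPYK/substrate mixtures, and ADP (130 uM final) was added. Plates sat at room temperature for 45 min prior to Kinase-Glo Plus detection by luminescence.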
SARS PLpro yeast-1: SARS-CoV PLP inhibition in yeast | S. cerevisiae expressing SARS-CoV PLpro, growth rescue | Potency, µM (titrated, usually from 32.9 µM), for the others: at the highest dose activity, positive = growth rescue, actives largely listed as activators | 0.19% of 330,000 active | AID 485353; calls by dose curve; note: potency is the fitted concentration of half-maximal effect; 0% is about no effect; nearly all actives have a fitted effect of over 55% in size
AMA1-RON2 inh: inhibitors of Plasmodium falciparum AMA1-RON2 interaction | AID 720542 | 0.2% of 360,000 active | AlphaScreen AMA1-biotinylated RON2 peptide binding | Potency, µM (doses to about 58.2 µM), inactives show at the highest dose activity change, negative = inhibition, usual class: inhibitors;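 note: potency is the fitted concentration of half-maximal effect; 0% = vehicle wells and -100% = peptide control; nearly all actives have a fitted effect of over 45% in size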
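AMA1 (3D7) with his tag at 25 nM final met compounds first, then biotinylated RON2 peptide at 25 nM; detection used donor plus acceptor beads, 10 µg/mL apiece, read by AlphaScreen after 30 min at room temperature.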
LmPK inhibitor: blocks Leishmania mexicana pyruvate kinase activity. AID 1721. Q27686. Potency, µM (doses to about 57.5 µM), for the others: at the highest dose activity change, negative = inhibition, usual class: inhibitors. 0.37% of 290,000 active. purified LmPK, Kinase-Glo ATP luminescence, 1 h; note: potency is the fitted concentration of half-maximal effect; % is set by controls: 0 for no effect and ±100 for the full control effect
Target sequence (Q27686 whole entry, looked up): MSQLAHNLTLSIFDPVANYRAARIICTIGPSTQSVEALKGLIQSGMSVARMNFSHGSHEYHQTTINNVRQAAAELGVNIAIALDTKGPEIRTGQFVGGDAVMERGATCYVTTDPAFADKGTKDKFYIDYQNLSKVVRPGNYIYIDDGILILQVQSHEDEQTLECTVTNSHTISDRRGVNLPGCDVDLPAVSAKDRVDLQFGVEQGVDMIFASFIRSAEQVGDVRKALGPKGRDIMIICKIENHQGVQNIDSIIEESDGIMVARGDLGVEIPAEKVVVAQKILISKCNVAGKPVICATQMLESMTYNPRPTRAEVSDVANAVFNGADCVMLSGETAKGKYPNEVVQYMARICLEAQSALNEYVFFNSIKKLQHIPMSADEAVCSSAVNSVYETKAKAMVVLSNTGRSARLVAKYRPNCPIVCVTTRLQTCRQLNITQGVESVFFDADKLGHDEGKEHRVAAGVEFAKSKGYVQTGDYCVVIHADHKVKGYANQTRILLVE
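Pyruvate kinase activity monitored as ATP production (luciferase luminescence). Conditions: 0.1 nM enzyme, 0.5 mM PEP, 0.1 mM ADP, 1 h, RT; normalized against uninhibited and no-enzyme wells.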
SARS PLpro yeast-2: Rescues yeast growth by inhibiting SARS-CoV PLpro; yeast expressing SARS-CoV PLpro, growth phenotype rescue; calls only; shares compounds with SARS PLpro yeast-1; 19% of 1,000 active; call rule not given here
* = called active by the depositor; i = inactive; ? = inconclusive; . = no result shown; + = active, no number; [ ] = dose if it differs, or a comment. Unless noted, calls come from the whole dose curve; as a rule, active = well fitted curve in the direction sought with a large enough effect; inconclusive = small, poorly fitted or top-dose-only effect, or another doubt; inactive = no such curve, though single readings can be large; an effect the other way counts as inactive or inconclusive.

SMILES	RE007 growth inh	Tb PYK inh	SARS PLpro yeast-1	AMA1-RON2 inh	LmPK inhibitor	SARS PLpro yeast-2
CCCCN(C)CC(O)Cn1cc(/C=C/C(=O)c2ccc(OC)c(OC)c2)c2ccccc21 (configuration not stated)	.	-1.0%	.	.	.	.
COC(=O)C1CCN(C(=O)CSc2nnc(-c3ccccc3)o2)CC1	-21.5%	1.2%	-2.8%	11.6%	.	.
COc1ccc(S(=O)(=O)N2CCCCC2)cc1C(C)C	-1.0%	-9.5%	?	-8.0%	-3.2%	i
O=C(c1ccc(NC(=S)NCc2ccco2)cc1)N1CCCCC1	13.0%	-6.1%	?	2.7%	0.1%	i
COc1ccc(/C(N)=N/OC(=O)c2cccc([N+](=O)[O-])c2C)cc1OC	2.7%	-3.0%	?	-2.9%	0.9%	i
COc1cc(CNCc2ccccn2)ccc1OCc1ccc(Cl)cc1	7.2%	-6.1%	?	-3.3%	0.2%	i
Oc1c(N=Nc2nn[nH]n2)ccc2ccccc12	-18.1%[18.4 µM]	-19.8%	.	?	.	.
COc1cccc(C(=O)Oc2c(CN3CCOCC3)cc(Cl)c3cccnc23)c1	-23.8%	1.7%	?	-74.0%	7.1%	i
N#CC1=C(N)Oc2c(c(=O)oc3ccccc23)C1c1cccnc1 (configuration not stated)	5.0%	-4.3%	?	14.8%	-1.1%	i
CC(C)(C)c1ccc(C(=O)N/C(N)=N/c2nc3ccccc3o2)cc1	-9.7%	-16.1%	?	24.4%	0.6%	i
COc1cc(CNCc2ccccn2)ccc1OCc1cccc(Cl)c1	-6.7%	-8.0%	-8.0%	-14.4%	-1.1%	.
CC(C)NC(=S)N/N=C/c1cc(Br)ccc1O	-13.6%	-13.6%	?	-0.8%	0.0%	+
O=c1c(N2CCOCC2)nsnc1N1CCOCC1	-1.4%	1.2%	?	-2.6%	-6.1%	i
Oc1ccc2c3c1OC1C(O)C=CC4[C@@H](C2)NCC[C@]314 (some centres not stated)	.	-7.0%[157 µM]	.	.	.	.
CC1CCC/C(=C\c2ccc(O)cc2)C1=O (configuration not stated)	?	2.4%	.	0.6%	.	.
COc1cccc(CNC(=O)c2ccc(CS(=O)(=O)Cc3ccccc3C)o2)c1	4.0%	8.4%	?	0.0%	0.2%	i
COc1ccc(/C=N/NC(=O)CN(CCc2ccccc2)S(=O)(=O)c2ccc(NC(C)=O)cc2)cc1OC	6.2%	0.2%	3.55µM*	21.8%	-0.1%	i
Cc1cccc(-n2c(O)c(C=Nc3ccccc3O)c3ccccc3c2=O)n1	23.5%	-3.2%	-2.4%	?	0.1%	.
Cc1cccc(-n2c(O)c(/C=N/NC(=O)c3ccccc3Cl)c3ccccc3c2=O)n1	2.3%	4.5%	14.1µM*	-25.7%	1.9%	i
Cc1nn(CC(=O)NCCCN2CCCC2=O)c(C)c1[N+](=O)[O-]	13.0%	-8.3%	18.4%	-21.4%	.	.
CCCCCc1c(-c2ccc(F)cc2F)ncn1CCc1ccccc1OC	-26.5%	0.7%	.	-24.1%	.	.
C[C@H]1[C@@H](Cc2cc(Cl)cc(Cl)c2)N(c2ccccc2)c2ccccc2CN1Cc1ccccc1	-7.5%	.	.	25.2%	.	.
O=C(Oc1c(Cl)cc(Cl)c2cccnc12)c1cccs1	5.62µM*	10.3%	.	68.3%	4.7%	?
Cc1ccc(C(C)C)c(OCc2ccc(C(=O)N/N=C/c3cccc(O)c3O)cc2)c1	?	-4.5%	2.82µM*	40.8%	2.9%	?
CCN(CC)CCNC(=O)c1ccc(NC(=O)/C=C/c2ccc3ccccc3n2)cc1	-15.8%	-9.6%	4.3%	-3.2%	0.0%	.
SMILES	RE007 growth inh	Tb PYK inh	SARS PLpro yeast-1	AMA1-RON2 inh	LmPK inhibitor	SARS PLpro yeast-2
Cc1ccc(-n2c(-c3ccc(Br)cc3)n[nH]c2=S)c(C)c1	10.8%	?	.	97.9%	.	.
COC(=O)[C@H]1[C@H]2C[C@@H]3c4[nH]c5ccccc5c4CCN3C[C@H]2C[C@@H](OC(=O)c2cc(OC)c(OC)c(OC)c2)[C@@H]1OC	.	2.5%	.	.	.	.
CCOc1ccccc1CNC(=O)CCNC(=O)Cn1ccc2ccccc2c1=O	-6.5%	-2.0%	?	10.6%	2.2%	i
CN(CC(=O)Nc1cccc(F)c1)C(=O)COc1cccc2c1OC(C)(C)C2	-13.3%	3.7%	?	6.9%	-5.2%	.
O=c1cc(CSc2nc3ccccc3[nH]2)c2ccccc2[nH]1	1.9%	0.4%	15.3%	0.3%	0.1%	.
Cc1cc2c(c(=O)n1-c1ccccc1)C1O[C@](c3ccsc3)(Cc3cc(C#N)ccc31)O2	.	.	-2.0%[6.58 µM]	.	-14.8%[11.5 µM]	.
CCOc1ccc(-n2c(O)c(/C=N/NC(=O)C3COc4ccccc4O3)c3ccccc3c2=O)cc1 (configuration not stated)	-7.7%	-2.4%	11.2µM*	85.2%	0.3%	?
COCCCNC(=O)Cn1c(=O)n(-c2ccc(C)cc2)c(=O)c2c1c1cc(C)ccc1n2C	.	-2.9%	.	.	.	.
C[C@H](CO)N1C[C@H](C)[C@@H](CN(C)C(=O)NC2CCCCC2)Oc2ccc(NS(=O)(=O)c3ccc(F)cc3)cc2C1=O	-7.9%	-5.7%	6.0%	-2.8%	.	.
COc1ccccc1-c1cc(C(=O)Nc2c(C)nn(Cc3ccc(Cl)cc3)c2C)no1	.	12.6%	.	.	.	.
COc1ccc(/C(N)=N/OC(=O)c2ccc(OC)c([N+](=O)[O-])c2)cc1OC	9.0%	2.9%	-0.6%	0.3%	3.4%	.
O=c1cccc2n1CC1CC2CN(Cc2ccc3c(c2)OCO3)C1 (configuration not stated)	10.6%	5.4%	?	17.3%	1.9%	?
CCC1(CC)C(=O)N(C)C(=O)NC1=Nc1ccc(OC)cc1	-0.6%	-6.7%	1.78µM*	14.4%	11.1%	i
COc1ccccc1NCC(=O)N/N=C/C=C/c1ccccc1	10.0%	2.8%	?	38.1%	-2.0%	i
N#Cc1c(N2CCN(C(=O)c3ccccc3Cl)CC2)nc(-c2ccccc2)c2c1CCCC2	25.1%	-5.2%	3.55µM*	-4.6%	1.2%	i
O=C1CCCC2=C1C1(CCCC1)N=C(Nc1nc3cc(-c4ccccc4)ccc3o1)N2	.	-5.7%	.	.	.	.
Cn1nc(-c2ccccc2)cc1NC(=O)c1ccccc1	-12.2%	-1.7%	0.1%	1.5%	2.5%	.
COc1ccccc1C(=O)NC(=O)CSc1nncn1C(C)C	-5.8%	-1.8%	-3.8%	11.8%	.	.
CCC(C)C(N)C(=O)O (configuration not stated)	.	-8.6%	.	.	.	.
